From PubChem BioAssay come the findings set out here.

Each structure is given as a SMILES string. Active and inactive are the calls of the source. Unless noted, no rule for the calls is given here.

Test [1] has as its system Wnt5a (protein binding on small-molecule microarray). Briefly: Wnt5a binders on small-molecule microarray, primary screen, biophysical, 635/667 nm fluorescence (AID 1142).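 Also: fluorescence read at 667 nm with signal to noise per printed feature.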 The conditions noted are these: 635 nm fluorescence, higher = more signal.
Test [2] is described as follows: cell viability in Huh7 cells, primary screen, cytotoxicity control for HCV replication inhibitor project, CellTiter-Glo luminescence, basal, 48 h (AID 1143).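 Also: Huh7 hepatoma cells carrying a hepatitis C replication reporter with no stimulus; test concentration not given here.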 To be noted: Huh7 HCV replicon, higher = more signal, called active from +8 up or from −8 down.
Test [3] is described as follows: P. aeruginosa biofilm formation inhibitors, primary screen, PAO1 strain, BacTiter-Glo luminescence, LB-PBS (AID 1144). To be noted: 12 h, higher = more signal.
The nature of test [4]: CREB reporter modulators without forskolin, primary screen, cell-based, PC12, CRE-LacZ reporter, unstimulated (AID 1145). The conditions noted are these: no forskolin, luminescence, 4.5 h, higher = more signal, called active from +8 up or from −8 down.
Test [5] in a line: CREB reporter modulators under forskolin, primary screen, cell-based, PC12, CRE-LacZ reporter, forskolin-stimulated (AID 1146).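 Also: PC12 cells with 6xCRE LacZ reporter stimulated by forskolin 10 µM; beta-galactosidase reporter signal reflecting CREB driven transcription.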 The conditions noted are these: luminescence, 4.5 h, higher = more signal, called active from +8 up or from −8 down.
Test [6] addresses Streptavidin (Streptomyces avidinii) (UniProt P22629). As to the kind of experiment: streptavidin binders on small-molecule microarray, primary screen, artefact control for SMM compound annotation, biophysical, 635/667 nm fluorescence (AID 1147).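 Also: signal reflects streptavidin binding to arrayed compounds as a control protein.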 The conditions noted are these: streptavidin binding, higher = more signal.
A short description of test [7]: small-molecule binders of probe aInhba, primary screen, biochemical, small-molecule microarray, 635/667 nm fluorescence (AID 1148).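 Also: score merges 667nm spot fluorescence with signal-to-noise for antibody binding to printed compounds.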 To be noted: higher = more signal.
In test [8] the target is Torsin-1A (Homo sapiens) (UniProt O14656). Briefly: torsin A binders from cell lysate, primary screen, small-molecule microarray, wild-type, 635/667 nm (AID 1149). The conditions noted are these: COS7 hTOR1A-WT lysate, 635 nm fluorescence, higher = more signal.
Torsin-1A (Homo sapiens), sequence (O14656 whole entry, looked up): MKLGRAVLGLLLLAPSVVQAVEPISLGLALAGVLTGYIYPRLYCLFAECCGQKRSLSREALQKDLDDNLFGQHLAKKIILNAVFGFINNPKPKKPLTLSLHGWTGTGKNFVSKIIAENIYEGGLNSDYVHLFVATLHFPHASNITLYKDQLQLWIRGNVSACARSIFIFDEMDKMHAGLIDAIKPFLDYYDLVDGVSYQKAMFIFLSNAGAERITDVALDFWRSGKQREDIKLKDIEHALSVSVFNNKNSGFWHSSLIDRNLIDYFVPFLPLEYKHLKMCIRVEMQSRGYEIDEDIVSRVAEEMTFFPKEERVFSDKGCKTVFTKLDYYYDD
For test [9] the target is unchanged. Briefly: small-molecule binders of mutant TOR1A in lysate, primary screen, cell lysate, small-molecule microarray, COS7 lysate, 635/667 nm fluorescence (AID 1150).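 Also: score pools 667 nm emission and signal to noise measuring lysate protein binding.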 The conditions noted are these: COS7 hTOR1A mutant lysate, 635 nm fluorescence, higher = more signal.
Test [10] has as its system Sonic hedgehog protein (Shh). Briefly: small-molecule binders of Shh protein, primary screen, biochemical, small-molecule microarray, 635/667 nm fluorescence (AID 1151).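 Also: Shh protein binding to compounds spotted on small-molecule microarray slides; score combines spot fluorescence intensity with signal-to-noise across triplicate slides.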 To be noted: small-molecule microarray binding, 635 nm fluorescence; higher = more signal.
A short description of test [11]: E. coli DRC41 culture turbidity changes, primary screen, E. coli filamentation inducer project, strain DRC41, OD650, 48 h (AID 1152).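 Also: E. coli MC1000 strain DRC41 lacking acrAB efflux pump and sulA.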 To be noted: E. coli DRC41 (acrAB sulA), higher = more signal, called active from +8 up or from −8 down.
The nature of test [12]: small-molecule binders of probe aLefty1, primary screen, biochemical, small-molecule microarray, 635/667 nm fluorescence (AID 1153).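 Also: score merges spot fluorescence with signal-to-noise ratio from the scanned slide images.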 To be noted: higher = more signal.
Test [13] can be described thus: PSAC antagonists in infected red cells, primary screen, cell-based, P. falciparum Indochina, OD700, 1 h (AID 1154). The conditions noted are these: P. falciparum Indochina infected RBC osmotic lysis, higher = more signal, called active from +8 up or from −8 down.
Test [14] can be described thus: PSAC antagonists in infected red cells, primary screen, cell-based, P. falciparum Indochina, OD700, 2 h (AID 1155).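 Also: lysis reports solute entry through the parasite surface anion channel PSAC; channel blockers reduce lysis of infected cells.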 To be noted: P. falciparum Indochina infected erythrocytes, osmotic lysis OD700; higher = more signal, called active from +8 up or from −8 down.
Test [15] is described as follows: osmotic lysis modulators in infected erythrocytes, primary screen, PSAC antagonist project, cell-based, P. falciparum Indochina, OD700, 3 h (AID 1156). To be noted: higher = more signal, called active from +8 up or from −8 down.
Test [16] can be described thus: PSAC antagonists in infected red cells, primary screen, cell-based, P. falciparum Indochina, OD700, 18 h (AID 1157). To be noted: P. falciparum Indochina infected erythrocytes, osmotic lysis OD700, 18 h; higher = more signal, called active from +8 up or from −8 down.
A short description of test [17]: modulators of S6 phosphorylation in cells, primary screen, cell-based, A549, cytoblot, luminescence, serum-stimulated (AID 1158).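 Also: serum-stimulated A549 lung adenocarcinoma cells; signal is phosphorylated S6 detected by cytoblot immunostaining with HRP secondary.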 The conditions noted are these: A549 phospho-S6 cytoblot, 5 h, higher = more signal.
Test [18] deals with NADPH oxidase 2 (Homo sapiens) (UniProt P04839). As to the kind of experiment: NOX2-dependent H2O2 signal modulators, primary screen, NOX inhibitor project, cell-based, HEK293-NOX2, PMA-stimulated, Amplex Red fluorescence (AID 1159). Also: test concentration not given here. The conditions noted are these: 45 min, higher = more signal, called active from +8 up or from −8 down.
NADPH oxidase 2 (Homo sapiens), sequence (P04839 whole entry, looked up): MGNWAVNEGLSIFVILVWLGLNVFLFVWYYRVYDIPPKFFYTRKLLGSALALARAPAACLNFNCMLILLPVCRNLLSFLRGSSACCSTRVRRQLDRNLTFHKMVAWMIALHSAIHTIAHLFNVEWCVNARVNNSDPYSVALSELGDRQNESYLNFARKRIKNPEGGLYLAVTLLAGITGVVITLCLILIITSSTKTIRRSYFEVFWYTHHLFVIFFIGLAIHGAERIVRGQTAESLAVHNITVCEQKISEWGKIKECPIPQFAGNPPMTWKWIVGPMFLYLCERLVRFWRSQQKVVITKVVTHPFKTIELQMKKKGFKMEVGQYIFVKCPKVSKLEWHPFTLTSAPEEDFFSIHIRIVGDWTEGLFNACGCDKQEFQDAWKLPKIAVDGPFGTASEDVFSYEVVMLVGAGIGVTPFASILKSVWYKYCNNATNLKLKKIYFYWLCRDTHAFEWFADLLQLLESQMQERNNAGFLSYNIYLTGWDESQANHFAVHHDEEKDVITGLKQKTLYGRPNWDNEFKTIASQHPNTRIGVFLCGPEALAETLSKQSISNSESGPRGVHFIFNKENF
For test [19], the target named is NADPH oxidase 4 (Homo sapiens) (UniProt Q9NPH5). Briefly: NOX4-dependent H2O2 signal modulators, primary screen, NOX inhibitor project, cell-based, HEK293-NOX4, tetracycline-induced, Amplex Red fluorescence (AID 1160). To be noted: 45 min, higher = more signal, called active from +8 up or from −8 down.
NADPH oxidase 4 (Homo sapiens), sequence (Q9NPH5 whole entry, looked up): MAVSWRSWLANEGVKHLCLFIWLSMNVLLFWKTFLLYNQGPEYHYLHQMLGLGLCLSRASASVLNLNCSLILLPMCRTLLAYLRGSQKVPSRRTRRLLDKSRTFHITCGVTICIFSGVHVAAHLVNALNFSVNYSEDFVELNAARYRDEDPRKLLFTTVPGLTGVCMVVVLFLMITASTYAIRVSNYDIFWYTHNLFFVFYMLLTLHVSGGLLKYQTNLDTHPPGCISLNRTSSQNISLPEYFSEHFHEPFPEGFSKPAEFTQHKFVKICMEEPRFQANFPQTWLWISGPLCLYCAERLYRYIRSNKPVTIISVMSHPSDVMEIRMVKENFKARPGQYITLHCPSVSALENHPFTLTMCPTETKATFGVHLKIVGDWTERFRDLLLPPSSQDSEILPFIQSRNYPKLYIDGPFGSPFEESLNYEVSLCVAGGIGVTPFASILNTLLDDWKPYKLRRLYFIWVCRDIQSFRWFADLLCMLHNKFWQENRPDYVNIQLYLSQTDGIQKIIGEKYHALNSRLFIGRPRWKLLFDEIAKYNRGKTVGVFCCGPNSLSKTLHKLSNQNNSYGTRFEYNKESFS
For test [20], the target named is NADPH oxidase 5 (Homo sapiens) (UniProt Q96PH1). Briefly: NOX5-dependent H2O2 signal modulators, primary screen, NOX inhibitor project, cell-based, HEK293-NOX5, Amplex Red fluorescence (AID 1161). The conditions noted are these: HEK293-NOX5, ionomycin, 45 min, higher = more signal.
NADPH oxidase 5 (Homo sapiens), sequence (Q96PH1 whole entry, looked up): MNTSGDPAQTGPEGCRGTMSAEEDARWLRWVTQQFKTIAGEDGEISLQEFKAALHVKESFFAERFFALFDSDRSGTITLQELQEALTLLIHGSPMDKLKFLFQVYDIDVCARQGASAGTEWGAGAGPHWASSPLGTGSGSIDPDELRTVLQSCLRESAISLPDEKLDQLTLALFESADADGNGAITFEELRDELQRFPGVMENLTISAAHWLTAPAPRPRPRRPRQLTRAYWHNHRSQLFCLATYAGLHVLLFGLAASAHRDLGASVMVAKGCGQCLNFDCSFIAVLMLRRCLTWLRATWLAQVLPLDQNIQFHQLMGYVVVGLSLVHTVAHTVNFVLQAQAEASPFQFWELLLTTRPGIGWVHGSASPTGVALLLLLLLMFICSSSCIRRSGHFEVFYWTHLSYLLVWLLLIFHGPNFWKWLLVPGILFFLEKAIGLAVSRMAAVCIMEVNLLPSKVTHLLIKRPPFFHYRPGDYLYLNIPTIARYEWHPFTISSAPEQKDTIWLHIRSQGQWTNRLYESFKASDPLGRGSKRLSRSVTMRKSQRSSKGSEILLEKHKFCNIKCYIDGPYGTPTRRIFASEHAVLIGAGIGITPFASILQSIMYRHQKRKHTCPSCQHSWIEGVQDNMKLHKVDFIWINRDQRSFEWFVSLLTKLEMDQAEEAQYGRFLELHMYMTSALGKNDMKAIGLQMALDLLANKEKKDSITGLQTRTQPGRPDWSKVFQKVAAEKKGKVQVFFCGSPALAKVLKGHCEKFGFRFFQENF

Streptavidin (Streptomyces avidinii), sequence (P22629 whole entry, looked up): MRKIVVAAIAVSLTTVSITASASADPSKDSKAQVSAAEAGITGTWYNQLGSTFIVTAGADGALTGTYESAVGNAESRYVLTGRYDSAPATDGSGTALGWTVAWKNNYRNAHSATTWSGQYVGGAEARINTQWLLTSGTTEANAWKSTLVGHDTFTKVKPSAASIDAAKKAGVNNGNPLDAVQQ

Take `NCCCCCNC(=O)[C@@H]1C[C@@H]2C(=O)N[C@@H](CCCCN)C(=O)N2[C@@H]1c1ccc(O)cc1`: the composite z-score in test [1] is -0.0113; in [6] it was 0.811; in [7], 0.217; with Torsin-1A (Homo sapiens) [8], 0.811; with Torsin-1A (Homo sapiens) [9], 1.59; in test [10] it was 1.99. Moreover, the composite z-score in test [12] came out at 0.739. In addition, the z-score in test [2] was -0.308 (inactive); in test [3] it was -0.148 (inactive); in test [4], 0.0205 (inactive); in test [5], -0.878 (inactive); in test [11] it was -0.175 (inactive); in test [13], 3.95 (inactive). Also, the z-score in test [14] was 1.74 (inactive); in [15], -2.34 (inactive); in [16], 0.937 (inactive); in test [17], -0.912; in test [18], 1.5 (inactive); in test [19], 1.85 (inactive). Also, the z-score in [20] was determined as 1.48.

As to `CN(C)C(=O)[C@@]1(Cc2ccccc2)N=C(c2ccc(OCCCO)cc2)O[C@H]1c1ccccc1`, the composite z-score in [1] amounted to 0.87; in test [6], 1.29; in test [7], 0.715; with Torsin-1A (Homo sapiens) [8], 0.435; with Torsin-1A (Homo sapiens) [9] it was 0.0678; in test [10] it was 0.141. This compound gave a composite z-score in test [12] of -0.0171. The z-score was -3.42 (inactive) in test [2]; -0.315 (inactive) in [3]; 0.195 (inactive) in test [4]; -0.925 (inactive) in test [5]; 0.756 (inactive) in test [11]; 14.9 (active) in test [13]. Besides, the z-score in [14] is 2.63 (inactive); in test [15], 1.4 (inactive); in test [16] it was 1.33 (inactive); in test [17] it was -0.39; in test [18], -0.896 (inactive); in test [19], 0.068 (inactive). The compound also displayed a z-score in test [20] of -1.7.

On to `[N-]=[N+]=Nc1ccccc1C[C@@]1(C(N)=O)N=C(c2ccc(OCCCO)cc2)O[C@@H]1c1ccccc1N=[N+]=[N-]`, for which the composite z-score is 0.351 in test [1]; 0.823 in test [6]; 0.258 in [7]; 0.252 with Torsin-1A (Homo sapiens) [8]; 0.789 in the test with Torsin-1A (Homo sapiens) [9]; -0.535 in [10]. The same compound gave a composite z-score in test [12] of 0.0211. Moreover, the z-score is -5.17 (inactive) in test [2]; -0.0225 (inactive) in test [3]; -0.207 (inactive) in test [4]; -1.89 (inactive) in [5]; 0.587 (inactive) in test [11]; 30.4 (active) in [13]. In addition, the z-score was 25.3 (active) in test [14]; 2.63 (inactive) in test [15]; 1.35 (inactive) in test [16]; 2.05 in test [17]; -0.0581 (inactive) in [18]; -1.11 (inactive) in [19]. In test [20], the z-score is -1.55.

Take `CCCCCCc1nc(Cc2cc(OC)c(OC)c(OC)c2)cc2c1[Si](C(C)C)(C(C)C)OC2`: the composite z-score was 0.03 in test [1]; 0.0761 in [6]; 0.0973 in [7]; 0.108 with Torsin-1A (Homo sapiens) [8]; -0.282 with Torsin-1A (Homo sapiens) [9]; 0.724 in [10]. In addition, the composite z-score in [12] is -0.131. Further, the z-score in test [2] is -5.33 (inactive); in test [3] it was -0.012 (inactive); in [4] it was 0.498 (inactive); in test [5] it was -0.419 (inactive); in [11], -0.56 (inactive); in test [13], 0.88 (inactive). The z-score in [14] was -0.221 (inactive); in [15], 0.908 (inactive); in [16], -0.718 (inactive); in test [17] it was 0.552; in [18], -4.01 (inactive); in test [19], -1.88 (inactive). The z-score in test [20] was -5.31.

`CC1CC/C=C\[C@H]2OC34C=CCN(c5ccc6ccccc6c5)C(=O)[C@H]3N(CCCO)C(=O)[C@@H]4C2C(=O)O1` (stereo not given in full): the composite z-score was -1.1 in test [1]; -1.1 in test [6]; -0.293 in test [7]; -2.88 with Torsin-1A (Homo sapiens) [8]; -1.47 in the test with Torsin-1A (Homo sapiens) [9]; -0.749 in test [10]. This compound registered a composite z-score in test [12] of -0.138. The z-score in test [2] is 0.0518 (inactive); in test [3], 1.57 (inactive); in test [4], 0.191 (inactive); in test [5] it was 0.234 (inactive); in test [11] it was -0.866 (inactive); in test [13] it was 1.33 (inactive). Moreover, the z-score in test [14] was 0.398 (inactive); in [15], -0.0069 (inactive); in test [16], 0.357 (inactive); in [17], -0.0819; in test [18], 1.84 (inactive); in test [19], -1.18 (inactive). In [20], this compound returned a z-score of 2.84.
